FBPA coupling cs: qHTS Assay for Inhibitors of Fructose-1,6-bisphosphate Aldolase from Giardia Lamblia: Coupling assay counterscreen; 290,000 tested, 0.67% active; coupling enzyme system counterscreen, AmpLite Red fluorescence; AID 2472, 2010; activity change, negative = inhibition, % at 58.2 µM, hits read low; in the data active = activity change below about -30%
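Counterscreen of the coupled detection system alone, without aldolase: glyceraldehyde-3-phosphate coupling enzymes plus AmpLite Red readout. Compounds at 57.5 uM final, 10 min RT preincubation, 20 min RT reaction, fluorescence 525/598 nm.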
ALDH1A1 inh: qHTS Assay for Inhibitors of Aldehyde Dehydrogenase 1 (ALDH1A1). Purified ALDH1A1, NADH fluorescence, propionaldehyde substrate. Potency, µM (highest dose often 75.3 µM), most hits filed as inhibitors. 220,000 tested, 7.3% active. AID 1030, 2008; active = well fitted inhibition curve with a large enough effect, not every such curve was filed as active; inconclusive = small, poorly fitted or top-dose-only effect, or another doubt; inactive = no such curve, though single readings can be large or run the other way
NPSR antag: qHTS Assay for Antagonists of the Neuropeptide S Receptor: cAMP Signal Transduction; AID 1461, 2008; CHO-NPSR cells, cAMP TR-FRET, antagonist mode; Potency, µM (top dose mostly 38.3 µM), most hits filed as inhibitors; 220,000 tested, 1% active; note: nearly all actives have a fitted effect of over 50% in size
Target sequence (Q6W5P4 whole entry, looked up): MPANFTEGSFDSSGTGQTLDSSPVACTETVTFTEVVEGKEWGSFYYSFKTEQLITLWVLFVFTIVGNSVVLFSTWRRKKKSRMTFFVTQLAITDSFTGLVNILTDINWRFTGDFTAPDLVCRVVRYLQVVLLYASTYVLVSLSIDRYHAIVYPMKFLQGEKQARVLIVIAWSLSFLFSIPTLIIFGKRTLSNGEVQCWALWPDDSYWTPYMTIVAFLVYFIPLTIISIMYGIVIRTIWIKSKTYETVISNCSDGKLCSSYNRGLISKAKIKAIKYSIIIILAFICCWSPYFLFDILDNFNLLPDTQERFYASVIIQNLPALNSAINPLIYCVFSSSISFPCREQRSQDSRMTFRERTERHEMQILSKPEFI
GoLoco inh red: qHTS Assay for Inhibitors of RGS12 GoLoco Motif Activity (Red Fluorophore). Guanine nucleotide-binding protein G(i) subunit alpha-1 (Homo sapiens), P63096. Gai1:RGS12 GoLoco peptide FP, rhodamine, 10 min. Potency, µM (series often up to 61.6 µM), actives largely listed as inhibitors. 230,000 tested, 0.44% active; active = well fitted inhibition curve with a large enough effect, not every such curve was filed as active; inactive = no such curve, though single readings can be large or run the other way; note: nearly all actives have a fitted effect of over 30% in size
JMJD2E inh: qHTS Assay for Inhibitors of Human Jumonji Domain Containing 2E (JMJD2E); JMJD2E catalytic domain, FDH-coupled NADH fluorescence (FDH is formaldehyde dehydrogenase); 230,000 tested, 1.6% active; Lysine-specific demethylase 4E (Homo sapiens), B2RXH2; AID 2147, 2009; Potency, µM (top dose mostly 57.1 µM), usual class: inhibitors; active = well fitted inhibition curve with a large enough effect, not every such curve was filed as active; inconclusive = small, poorly fitted or top-dose-only effect, or another doubt; inactive = no such curve, though single readings can be large or run the other way; note: nearly all actives have a fitted effect of over 50% in size
Target sequence (B2RXH2 1-337 limits assumed): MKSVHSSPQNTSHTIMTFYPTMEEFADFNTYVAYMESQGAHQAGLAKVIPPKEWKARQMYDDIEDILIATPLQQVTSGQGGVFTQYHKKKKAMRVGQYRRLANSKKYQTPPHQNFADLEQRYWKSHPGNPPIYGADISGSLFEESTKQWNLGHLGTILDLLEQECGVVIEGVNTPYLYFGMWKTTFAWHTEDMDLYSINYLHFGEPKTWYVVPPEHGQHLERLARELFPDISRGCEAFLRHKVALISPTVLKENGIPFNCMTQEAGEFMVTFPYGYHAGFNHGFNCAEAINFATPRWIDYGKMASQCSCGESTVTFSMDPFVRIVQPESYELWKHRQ
Sfp PPTase inh: qHTS Assay for Inhibitors of Bacillus subtilis Sfp phosphopantetheinyl transferase (PPTase); Biochemical Sfp PPTase activity, qHTS; 310,000 tested, 3.5% active; AID 1490, 2009; Potency, µM, usual class: inhibitors;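 note: the enzyme is Sfp with the accession as filed and its product quenches rhodamine fluorescence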
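Reaction rates are the 30-min fluorescence difference (ex 525, em 598 nm) in wells containing 15 nM Sfp, 5 uM rhodamine-CoA and 12.5 uM BHQ-2-YbbR at pH 7.6 with 10 mM MgCl2.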
Large screens that a line does not name were inactive; ! = repeats disagree. In the library only some 8.5% were active in any assay of this set; here they are far more common. Unless noted, calls come from the whole dose curve; as a rule, active = well fitted curve in the direction sought with a large enough effect; inconclusive = small, poorly fitted or top-dose-only effect, or another doubt; inactive = no such curve, though single readings can be large; an effect the other way counts as inactive or inconclusive.

COc1ccc(CCNCC(C)c2ccccc2)cc1 (stereo not drawn)	none (no result: ALDH1A1 inh, NPSR antag, GoLoco inh red, JMJD2E inh)
Cc1ccc([N+](=O)[O-])cc1-c1[nH]c(-c2ccc(O)c(O)c2)nc1-c1ccccc1	ALDH1A1 inh 22.4µM, JMJD2E inh inconclusive
S=c1[nH]nc(Cc2noc3ccccc23)n1-c1ccc(Cl)cc1	none
C/C(=N\NC(=O)c1ccc(F)cc1)c1ccccn1	none (no result: ALDH1A1 inh, NPSR antag, GoLoco inh red, JMJD2E inh)
COc1ccc(CN2C(=O)NC3(CCOc4ccccc43)C2=O)cc1F (stereo not drawn)	none
CCCCNc1cc(C)nc(NCc2ccccc2)n1	ALDH1A1 inh inconclusive
CC(C)Sc1nc2ccccc2n2cnnc12	none (no result: ALDH1A1 inh, NPSR antag, GoLoco inh red, JMJD2E inh)
S=C1CCC(c2ccc(Br)cc2)=NN1c1ccccc1	none (no result: ALDH1A1 inh)
OCCNc1c2ccccc2nc2ccccc12	ALDH1A1 inh inconclusive, JMJD2E inh inconclusive
CC(C)n1c(N2CCN(C(=O)c3cccs3)CC2)nc2ccccc21	ALDH1A1 inh inconclusive
N#C/C(=C(/O)c1ccc([N+](=O)[O-])o1)c1nc2ccccc2[nH]1	none (no result: ALDH1A1 inh)
CC(C)(C)C1CCc2sc(C(=O)NNC(=O)CCl)cc2C1 (stereo not drawn)	ALDH1A1 inh 3.2µM
Cc1ccc(S(=O)(=O)/N=C2\C(=O)c3ccccc3C([O-])=C2n2cc[n+](CCC(C)C)c2)cc1	FBPA coupling cs -52, ALDH1A1 inh inconclusive
Cc1cc(Cl)ccc1OCCCC(=O)NCCN1C(=O)S/C(=C\c2cccnc2)C1=O	Sfp PPTase inh inconclusive
Oc1ccc(-c2csc(NCc3ccco3)n2)cc1	ALDH1A1 inh inconclusive, JMJD2E inh inconclusive, Sfp PPTase inh 44.7µM
CC1=NN(c2ccc(C)c(C)c2)C(=O)/C1=C\C=C\c1ccc([N+](=O)[O-])o1	ALDH1A1 inh 8.9µM, NPSR antag inconclusive
O=C(COC(=O)C1CC2C=CC1C2)NCc1ccccc1Cl (stereo not drawn)	none
O=C(CCSc1ccc(Cl)cc1)c1cccs1	ALDH1A1 inh 0.355µM, NPSR antag inconclusive
CC(C)Cn1cnc2c(c1=O)c1nc3ccccc3nc1n2Cc1ccc2c(c1)OCO2	ALDH1A1 inh 0.794µM
COc1cccc(NC(=O)Nc2nc(-c3ccc(OC)c(OC)c3)cs2)c1	none (no result: ALDH1A1 inh, NPSR antag, GoLoco inh red, JMJD2E inh)
CN(C)c1ccc(C(=C2C=CC(=[N+](C)C)C=C2)c2c(O)c(S(=O)(=O)O)cc3cc(S(=O)(=O)O)ccc23)cc1	ALDH1A1 inh 3.5µM (no result: FBPA coupling cs, NPSR antag, JMJD2E inh, Sfp PPTase inh)
COc1ccc2[nH]cc(CCNc3ccnc(-c4cccnc4)n3)c2c1	none (no result: NPSR antag, JMJD2E inh)
Cc1cc2sc(C)[n+](CCCOS(=O)(=O)O)c2cc1C	none (no result: FBPA coupling cs, NPSR antag, JMJD2E inh, Sfp PPTase inh)
Cc1ccccc1NC(=S)NC(=O)COc1ccccc1C	none (no result: FBPA coupling cs, ALDH1A1 inh, NPSR antag, GoLoco inh red, JMJD2E inh)
CN(C)Cc1c(C(=O)N/N=C/CCc2ccccc2)nnn1-c1nonc1N	none (no result: ALDH1A1 inh, NPSR antag, GoLoco inh red, JMJD2E inh)
COc1ccc(-c2csc(Nc3ccccc3)[n+]2Cc2ccccc2)cc1	ALDH1A1 inh inconclusive
CCCCCN1C=CC=C/C1=C\C=C(C#N)C#N	ALDH1A1 inh 0.45µM, NPSR antag inconclusive
COc1ccccc1NS(=O)(=O)c1cc(C(=O)NCCC(C)C)ccc1F	none
CCCCC(=O)Nc1sc(C(=O)N(CC)CC)c(C)c1C(=O)OC	ALDH1A1 inh 8.9µM, NPSR antag inconclusive, Sfp PPTase inh 13µM
COc1ccc2c(Cn3cnc4cc([N+](=O)[O-])ccc4c3=O)cc(=O)oc2c1	none (no result: ALDH1A1 inh)
Cc1nc2ccccc2c(=O)n1/N=C/C=C/c1ccccc1	none (no result: ALDH1A1 inh)
O=C1NC(c2ccccc2)=N/C1=C/c1ccco1	ALDH1A1 inh 17.8µM, Sfp PPTase inh inconclusive
COc1ccc(N=C2S/C(=C\c3ccc(C)o3)C(=O)N2CC(C)C)cc1	ALDH1A1 inh 8.9µM, NPSR antag inconclusive, Sfp PPTase inh 28µM
CC(NC(=O)c1ccccc1NC(=O)c1ccncc1)c1ccccc1 (stereo not drawn)	ALDH1A1 inh 28.2µM
C=CCn1c(O)c(CN2CCOCC2)c(C)c(C#N)c1=O	FBPA coupling cs -31, JMJD2E inh inconclusive
Cc1ccc(/C=C/C(=O)N2CCN(c3ncccn3)CC2)o1	ALDH1A1 inh 3.5µM, JMJD2E inh inconclusive
COc1ccccc1NS(=O)(=O)c1cc(NC(=S)NCCN2CCOCC2)ccc1N1CCOCC1	ALDH1A1 inh 25µM
COc1ccc(CN2C(=O)NC(C)(c3ccc(C)cc3)C2=O)cc1F (stereo not drawn)	ALDH1A1 inh 0.35µM
CC(=O)Oc1c(C(=O)c2nnc(C)o2)c(=O)n(C)c2ccccc12	ALDH1A1 inh inconclusive, JMJD2E inh inconclusive
COC(=O)C1=C(C)NC(=S)N(C(C)=O)C1c1ccccc1 (stereo not drawn)	ALDH1A1 inh 25µM
CCOC(=O)C1CCCN(C2CC(=O)N(c3ccc(C)c(C)c3)C2=O)C1 (stereo not drawn)	ALDH1A1 inh 10µM
CCOC(=O)CCC(NC(=O)CCC(=O)NC(CCC(=O)OCC)C(=O)OCC)C(=O)OCC (stereo not drawn)	none
CCC12CN3CC(CC)(CN(C1)C3c1c(O)ccc3ccccc13)C2=O (stereo not drawn)	FBPA coupling cs -36, ALDH1A1 inh inconclusive, NPSR antag inconclusive, JMJD2E inh 13µM
Cc1cc(C)c2c(=O)c(C#N)coc2c1	ALDH1A1 inh 10µM
CC(O)CCCCCCC/C=C/C=C/C(N)=O (stereo not drawn)	ALDH1A1 inh inconclusive (no result: NPSR antag, GoLoco inh red, JMJD2E inh)
CCN(C(=O)c1ccc2c(=O)n3c(nc2c1)CCCCC3)c1ccccc1C	none (no result: FBPA coupling cs, ALDH1A1 inh, NPSR antag, GoLoco inh red, JMJD2E inh)
CCN1CCN(Cc2ccc(NC(=O)c3cc(NC(=O)c4cc5cccc(OC)c5o4)cc(OC)c3)cc2C(F)(F)F)CC1	JMJD2E inh inconclusive, Sfp PPTase inh 45µM (no result: ALDH1A1 inh)
COc1ccc(C2C(=O)N(C3CCCCC3)CC(=O)N2Cc2ccco2)cc1 (stereo not drawn)	ALDH1A1 inh inconclusive, Sfp PPTase inh 22.4µM
COc1ccc(CCN2C(=NC(=O)CCC(=O)O)SC3CS(=O)(=O)CC32)cc1OC (stereo not drawn)	ALDH1A1 inh 25.1µM, NPSR antag inconclusive
Fc1cccc(Cl)c1CNn1cn[nH]c1=S	none
Cc1cc2ncc(C(=O)Nc3ccsc3C(=O)O)c(C)n2n1	ALDH1A1 inh 14µM
O=C1c2ccccc2C(=O)N1CCCCN(C(=O)c1ccco1)c1ccc(Cl)cc1	ALDH1A1 inh 7.9µM
Cn1c(=O)c(CCc2ccccc2)nc2cnc(Oc3ccccc3)nc21	ALDH1A1 inh 8.9µM (no result: NPSR antag, JMJD2E inh)
Cc1ccc(C(=O)N/C(=C\c2cn(S(=O)(=O)N(C)C)c3ccccc23)C(=O)NCCN2CCOCC2)cc1	none (no result: ALDH1A1 inh, NPSR antag, GoLoco inh red, JMJD2E inh)
CSc1nc2nc3c(cc2c(=O)n1-c1ccc(C)cc1)COC(C)(C)C3	JMJD2E inh inconclusive (no result: ALDH1A1 inh)
